GLA inh pH 4.5: inhibitors of human alpha-galactosidase A at pH 4.5; P06280; purified enzyme, 4-MU-alpha-Gal fluorescence, pH 4.5; activity change, negative = inhibition, % at 105 µM; 230,000 tested, under 10 active;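 also: 0% = full activity with enzyme and -100% = basal without enzyme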
Target sequence (P06280 whole entry, looked up): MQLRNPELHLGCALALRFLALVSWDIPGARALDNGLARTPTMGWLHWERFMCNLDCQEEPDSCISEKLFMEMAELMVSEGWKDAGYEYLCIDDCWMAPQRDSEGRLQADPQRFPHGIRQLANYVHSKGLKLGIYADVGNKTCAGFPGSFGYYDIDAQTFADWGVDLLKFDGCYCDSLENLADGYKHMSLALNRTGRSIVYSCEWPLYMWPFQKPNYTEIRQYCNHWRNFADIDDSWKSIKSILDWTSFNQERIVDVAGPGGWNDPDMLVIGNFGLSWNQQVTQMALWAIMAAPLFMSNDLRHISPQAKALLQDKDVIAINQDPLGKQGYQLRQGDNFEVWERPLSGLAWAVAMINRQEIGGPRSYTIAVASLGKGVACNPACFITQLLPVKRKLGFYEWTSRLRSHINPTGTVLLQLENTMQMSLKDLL
HPGD inh: inhibitors of human 15-hydroxyprostaglandin dehydrogenase (HPGD). P15428. purified HPGD, NADH fluorescence kinetic, PGE2 substrate. Potency, µM, without a hit: at the highest dose activity change, negative = inhibition, hits mostly inhibitors. actives 4.3% (n = 150,000). AID 894; active = well fitted inhibition curve with a large enough effect, not every such curve was filed as active; inconclusive = small, poorly fitted or top-dose-only effect, or another doubt; inactive = no such curve, though single readings can be large or run the other way; also: potency is read from the fitted curve at half-maximal effect
Target sequence (P15428 whole entry, looked up): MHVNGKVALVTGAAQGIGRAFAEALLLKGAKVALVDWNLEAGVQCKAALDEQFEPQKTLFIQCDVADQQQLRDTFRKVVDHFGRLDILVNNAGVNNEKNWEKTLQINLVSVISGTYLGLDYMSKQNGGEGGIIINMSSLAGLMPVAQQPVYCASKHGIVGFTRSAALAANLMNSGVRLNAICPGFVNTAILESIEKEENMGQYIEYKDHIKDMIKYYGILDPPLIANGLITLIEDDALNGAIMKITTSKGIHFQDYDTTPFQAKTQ
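NADH formation kinetics: reaction with 30 uM PGE2 and 1 mM NAD+ (final), 20 nM enzyme, Tris-HCl pH 8 with Tween 20, after 15 min compound preincubation at room temperature. Fluorescence change, last versus first of five reads.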
ALDH1A1 inh: ALDH1A1 (human) enzyme inhibition; Purified ALDH1A1, NADH fluorescence, propionaldehyde substrate; Potency, µM (series often up to 75.3 µM), for the others: top-dose activity, negative = inhibition, actives largely listed as inhibitors; actives 7.3% (n = 220,000); P00352; AID 1030; active = well fitted inhibition curve with a large enough effect, not every such curve was filed as active; inconclusive = small, poorly fitted or top-dose-only effect, or another doubt; inactive = no such curve, though single readings can be large or run the other way;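 also: potency is read from the fitted curve at half-maximal effect; plate controls were no enzyme wells and a reference inhibitor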
PNC assembly inh: perinucleolar compartment assembly inhibition; PC3M PTB-GFP, PNC prevalence imaging, 16 h; stronger effect = lower value; actives 3.1% (n = 140,000); activity change (PNC), negative = inhibition, % at 10 µM; AID 2417;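 active = readout at or below -70, meaning at least 70% loss of cells showing the perinucleolar compartment, a nuclear body marking cancer cells; inconclusive = readout between -30 and a set limit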;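 also: plate controls were DMSO wells for no effect and camptothecin positive control wells for full effect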
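Compounds are pinned in duplicate onto adhered PC3M cells stably expressing GFP-tagged PTB and incubated 16 h at 37 C. Cells are then fixed, nuclei stained with Hoechst, and PNC-positive cells counted.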
aGal spleen mod: inhibits or activates alpha-galactosidase in human spleen homogenate | P06280 | human spleen homogenate, 4MU-alpha-Gal fluorescence, 40 min | Potency, µM (doses to about 80 µM), without a hit: top-dose activity change, negative = inhibition, actives largely listed as inhibitors | actives 0.008% (n = 240,000) | AID 2107;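 also: potency is read from the fitted curve at half-maximal effect; 0% = enzyme with vehicle and -100% = no enzyme basal signal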
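Human spleen homogenate (1 ug) was the enzyme source, with 4-methylumbelliferyl-alpha-D-galactopyranoside (1 mM final) in pH 5.0 citrate buffer with 0.01% Tween-20. Compounds were titrated; after 40 min at 37C, NaOH/glycine stop, 4-MU fluorescence read; AC50 from Hill fits.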
ALOX12 inhib: 12-hLO (ALOX12) enzyme inhibition; actives 0.12% (n = 150,000); P18054; Potency, µM (series often up to 57.1 µM), for inactives: at the top dose activity change, negative = inhibition, usual class: inhibitors; purified 12-hLO, xylenol orange hydroperoxide absorbance; also: potency is read from the fitted curve at half-maximal effect; nearly all actives have a fitted effect of over 55% in size
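Purified human 12hLO (150 nM), preincubated 15 min with compound, then 40 uM arachidonic acid for 30 min, room temperature, Hepes pH 7.0 with 0.01% Triton X-100. Hydroperoxide detected by ferrous iron/xylenol orange; 573/405 nm absorbance ratio gives reaction progress.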
* hit, by the source's call; u = inconclusive; x = not tested or not shown; [ ] = dose if it differs, or a comment. Most compounds without a hit are left out; they make up all but 10% or so of the library. Unless noted, calls follow the shape of the dose curve; as a rule, active = well fitted curve in the direction sought with a large enough effect; inconclusive = small, poorly fitted or top-dose-only effect, or another doubt; inactive = no such curve, though single readings can be large; an effect the other way counts as inactive or inconclusive. Unless noted, % is scaled to controls: 0 for no effect and ±100 for the full control effect.

SMILES | GLA inh pH 4.5 | HPGD inh | ALDH1A1 inh | PNC assembly inh | aGal spleen mod | ALOX12 inhib
NCCC[C@@H](CC(=O)N[C@@H]1CCNC[C@H]1C(=O)N[C@H](CC(=O)N[C@@H](CCC(=O)O)CC(=O)O)Cc1c[nH]c2ccccc12)NC(=O)C[C@H](CO)NC(=O)[C@@H]1CNCC[C@H]1N | 1 | -5% | u | x | 7% | 2%
O=[N+]([O-])c1ccccc1S(=O)(=O)N1CCN(CC2CC3C=CC2C3)CC1 (centres undefined) | 1 | x | 14µM* | x | -3% | x
COc1cc(C(=S)N2CCCCC2)ccc1OCC(=O)Nc1ccccc1Cl | -14 | x | -3% | x | -4% | x
COC(=O)C1=CO[C@@H](C)[C@@H]2CN3CCc4c([nH]c5ccccc45)[C@@H]3C[C@H]12 | x | x | x | x | 6% | x
COC(=O)c1ccc(CC(=O)c2ccc(O)cc2O)o1 | -10 | 32µM* | u | 6 | 8% | -25%
COc1ccc(-c2nc3cnc(N4CCNCC4)nc3n(-c3ccc(OC)cc3)c2=O)cc1 | x | x | u | x | 13% | x
CN(c1ccccc1)S(=O)(=O)c1ccc(C(=O)Nc2nccs2)cc1 | -10 | -11% | -104% | -5 | u | 1%
O=C(Nc1ccccc1)C1=C[C@@H](c2ccc(C(F)(F)F)cc2)C[C@@H](OCc2ccc(CO)cc2)O1 | -5 | x | -15% | x | 5% | x
C=CCn1c(=NC(=O)CC)n(C)c2ccccc21 | 4 | -7% | 18% | -29 | 0% | -5%
c1ccc(-c2nnc3sc(Cc4cccs4)nn23)cc1 | 1 | -25% | -35% | 221 | -1% | 4%
Cc1nnc(SCc2cn3ccsc3n2)n(N)c1=O | 5 | 4% | 6% | -27 | 11% | 1%
Cc1ccc2[nH]c(=O)c(C(c3nnnn3C3CCCC3)N3CCCc4ccccc43)cc2c1 (centres undefined) | -18 | -15% | 14µM* | 24 | 2% | 2%
O=c1cnc2cncnc2n1Cc1ccccc1 | x | x | 4µM* | x | -5% | x
Cn1cccc1/C=C1\SC(=S)N(NC(=O)c2ccccc2)C1=O | -2 | -13% | -17% | 82 | 1% | -17%
COc1ccc(CCNC(=O)C2CCN(S(=O)(=O)c3ccc(Cl)cc3)CC2)cc1OC | 0 | -8% | -7% | -100* | 4% | -1%
O=C(NCc1ccco1)Nc1ccc([N+](=O)[O-])cc1 | 2 | x | -10% | x | 9% | x
CCCS(=O)(=O)O | x | 0% | 12%[13.5 µM] | x | x | 4%[11.4 µM]
CCc1ccccc1NC(=S)N(CCCN1CCOCC1)Cc1cccs1 | 4 | -4% | u | 9 | -7% | -1%
O=C(CN(C(=O)CNC(=O)c1ccco1)c1ccc2c(c1)OCO2)NC1CCCCC1 | -1 | -4% | u | 8 | 4% | -4%
CCOC(=O)OCC1OC(C#Cc2ccccc2)C=CC1OC(=O)OCC (centres undefined) | x | x | 3.5µM* | x | -3%[17.5 µM] | x
O=S(=O)(c1ccc(Br)s1)N1CCc2ccccc2C1 | 0 | -29% | -26% | -119* | -22% | -1%
O=C(CSc1nnc(-c2ccccc2F)n1CCc1ccccc1)Nc1ccc2[nH]c(=O)[nH]c2c1 | 4 | -3% | u | 48 | -5% | 1%
CCN(CC)C(=O)c1sc(NC(=O)c2ccc(OC)c([N+](=O)[O-])c2)c(C#N)c1C | -9 | 18µM* | -1% | 0 | -8% | -2%
CC1CCCC(NC(=O)CCC(=O)c2ccc(F)cc2)C1C (centres undefined) | -3 | x | 16µM* | x | 1% | x
c1ccc2c(c1)oc1c(Nc3ccc(CN4CCOCC4)cc3)ncnc12 | -20 | -28% | 20µM* | -3 | 3% | 9%
SMILES | GLA inh pH 4.5 | HPGD inh | ALDH1A1 inh | PNC assembly inh | aGal spleen mod | ALOX12 inhib
CC1Cc2ccccc2N1C(=O)COC(=O)C1(c2ccccc2F)CCCC1 (centres undefined) | -6 | -3% | -2% | -90* | 4% | 1%
COC(=O)c1sccc1N/N=C/c1ccc(OC)c(OC)c1OC | -8 | u | u | u | 11% | -5%
Cc1ccc(S(=O)(=O)N/N=C\c2ccc(Cl)c([N+](=O)[O-])c2)cc1 | -3 | -15% | 0.5µM* | -16 | -1% | -4%
Cc1cc(C)c2cc(CN(Cc3ccco3)C(=S)NCC3CCCO3)c(=O)[nH]c2c1 (centres undefined) | -11 | x | 25µM* | x | 2% | x
COc1ccc(OCC(=O)NC(=S)Nc2ccc3c4c(cccc24)CC3)cc1 | 7 | u | 16µM* | -11 | -2% | -2%
COc1ccc(CN2C(=O)NC3(CCCCCC3)C2=O)cc1F | 0 | -3% | -9% | -3 | 3% | -6%
Cc1ccc(S(=O)(=O)/N=C(/c2ccc(F)cc2)N2CCCCC2)cc1 | 0 | -9% | 25µM* | u | 6% | 1%
Cc1onc(-c2ccccc2Cl)c1C(=O)N1CCN(c2nc3ccccc3s2)CC1 | -11 | -16% | 14µM* | -113* | 6% | -6%
Cc1cc(C)cc(NC(=S)/C(=C(\[O-])c2ccc(Cl)cc2Cl)[n+]2ccc(C(C)(C)C)cc2)c1 | 3 | x | x | x | 1% | x
Cc1ccc(S(=O)(=O)N2CCN(C(C(=O)Nc3ccc(F)cc3)c3ccccc3)CC2)cc1 (centres undefined) | -12 | -4% | u | -6 | 1% | -2%
O=C(Nc1cccc(F)c1)N1CCCC2(CCN(C(=O)c3cccc(F)c3)CC2)C1 | x | -9% | 12% | x | 0% | 6%
C/C(=N\NC(=O)c1cccc(N/N=C(\C)c2ccccc2)c1)c1ccccc1 | 0 | u | 12µM* | u | 2% | -5%
CCCCCCOc1ccc(C(CC(=O)O)C(N)=O)cc1 (centres undefined) | -10 | -8% | 2% | -104* | 6% | 0%
Cc1ccc(CSCc2ccc(C(=O)NC3CCCC3)o2)cc1 | 7 | x | 22µM* | x | 4% | x
N#C/C(=C\c1ccc(C#N)cc1)C(=O)N1CCCC1 | 10 | x | 7.9µM* | x | 4% | x
O=C1Nc2ccccc2C(O)(C(=O)NCc2ccco2)N1c1ccc(Cl)c(Cl)c1 (centres undefined) | 1 | -22% | 25µM* | 1 | 6% | -6%
Cc1onc(-c2c(Cl)cccc2Cl)c1C(=O)N[C@H]1C(=O)N2[C@H]1SC(C)(C)[C@H]2C(=O)O | -11 | 10µM* | 8%[20.9 µM] | x | 2%[29.1 µM] | -3%[25.6 µM]
CCN(CC)S(=O)(=O)c1cc(NC(=O)COC(=O)Cn2cnc3ccccc32)ccc1C | -2 | -8% | 20µM* | -24 | 26% | 1%
Cc1ccc(S(=O)(=O)NCCCCCC(=O)Nc2c(C)n(C)n(-c3ccccc3)c2=O)cc1 | -5 | x | 13µM* | x | 0% | x

Compound activity (PubChem BioAssay)
